Some test systems named below: T-47D breast; BT-549 breast; MDA-MB-435 melanoma; SW-620 colon; MCF7 breast; HCT-116 colon; HCC-2998 colon; KM12 colon.
Test in all cases: NCI-60 one-dose screen, 48 h (100 = growth as untreated, 0 = no growth, -100 = all killed)
Common to all, as to conditions: 10 µM unless noted

From PubChem BioAssay (NCI) come the findings set out here.

Each structure is given as a SMILES string. The panel holds about 83,000 compounds, 20% with a hit somewhere; the sample as a whole holds those more often.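 How to read the values: 0–100, growth inhibition (40 = 60% inhibited); 0, no net growth; -100 to 0, cell death (-40 = 40% of starting cells died; -100 = all dead).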 Values without a mark were called inactive. Active and inactive are the calls of the source. How the source made its calls: active means growth percent below 10; inactive means the rest.

In the case of `Ic1ccccc1I`, the growth in the experiment with T-47D breast was 107%; with BT-549 breast it was 115%; with MDA-MB-435 melanoma, 111%; in the experiment with SW-620 colon, 108%; in the experiment on MCF7 breast it was 91.5%; with HCT-116 colon it was 98.5%. Besides, the growth was 98.2% in the experiment with HCC-2998 colon and 104% with KM12 colon.
As to `CC(=C(c1ccc(OCCN2CCCCC2)cc1)c1ccc(OCCN2CCCCC2)cc1)c1ccc(Cl)cc1`, the growth in the experiment on T-47D breast was -72.6% (active); with BT-549 breast, -87% (active); with MDA-MB-435 melanoma it was -96.6% (active); in the experiment on SW-620 colon, -84.8% (active); in the experiment on MCF7 breast, -85.4% (active); in the experiment on HCT-116 colon it was -88.9% (active). The results for the growth in the experiment with HCC-2998 colon and with KM12 colon were -93.4% (active) and -84.9% (active), respectively.
`Cc1ncc(C(=O)Nc2ccc(CN3CCN(C)CC3)c(C(F)(F)F)c2)cc1C#Cc1cnc(N)c2ncccc12`: the growth with T-47D breast was 51.4%; in the experiment with BT-549 breast, 42.4%; in the experiment with MDA-MB-435 melanoma, -66.5% (active); in the experiment on SW-620 colon, 16.6%; with MCF7 breast, -58.6% (active); in the experiment with HCT-116 colon, -75.5% (active). The growth in the experiment with HCC-2998 colon was 52.1%; in the experiment on KM12 colon, 7.51% (active).
Consider `CCOc1ccc(-n2nc(C(=O)NCc3ccccc3OC)nc2-c2cc(OC)c(OC)c(OC)c2)cc1`, for which the growth was 17% with T-47D breast; 33.9% with BT-549 breast; 22.1% in the experiment with MDA-MB-435 melanoma; 58% in the experiment on SW-620 colon; 22.1% in the experiment with MCF7 breast; 25.3% in the experiment with HCT-116 colon. The growth in the experiment with HCC-2998 colon was 57.5%; in the experiment on KM12 colon it was 33.8%.
For the compound `Cc1c(Cl)cccc1C(=O)Nc1nc2c(s1)CN(C(=O)c1ccc(C(F)(F)F)cc1)CC2`, the growth was 60.9% in the experiment with T-47D breast; 24.8% in the experiment with BT-549 breast; -12.4% (active) in the experiment on MDA-MB-435 melanoma; 18.6% with SW-620 colon; 17.3% in the experiment on MCF7 breast; 8.9% (active) in the experiment on HCT-116 colon. For the same compound, the growth with HCC-2998 colon is 28.4%; in the experiment with KM12 colon it was 18.9%.
For `CN1CCN(Cc2ccc(NC(=O)c3cncc(C#Cc4cnc5ccc(Cl)nn45)c3)cc2C(F)(F)F)CC1`, the growth in the experiment on T-47D breast is 10.4%; in the experiment on BT-549 breast it was -6.27% (active); with MDA-MB-435 melanoma, -10.4% (active); with SW-620 colon, -2.63% (active); with MCF7 breast, -2.36% (active); in the experiment with HCT-116 colon it was -12.6% (active). For the same compound, the figures for the growth with HCC-2998 colon and in the experiment on KM12 colon were -24.4% (active) and -0.151% (active), respectively.
Consider `C=C1C(=O)O[C@H]2[C@H]1CC/C(COC(=O)CSCSCC(=O)OC/C1=C/CC[C@@]3(C)O[C@H]3[C@H]3OC(=O)C(=C)[C@@H]3CC1)=C\CC[C@@]1(C)O[C@@H]21`, for which the growth was 20.9% in the experiment with T-47D breast; -5.92% (active) with BT-549 breast; 26.6% in the experiment with MDA-MB-435 melanoma; -9.08% (active) in the experiment on SW-620 colon; 16.7% in the experiment with MCF7 breast; -24% (active) in the experiment on HCT-116 colon. The values for the growth in the experiment on HCC-2998 colon and in the experiment with KM12 colon were 16.5% and 35.1%, respectively.
As to `Cc1n[nH]c2ccc(Br)cc2c1=O`, the growth with T-47D breast was 94.6%; in the experiment with BT-549 breast, 95.7%; in the experiment on MDA-MB-435 melanoma it was 107%; in the experiment with SW-620 colon, 113%; in the experiment on MCF7 breast, 108%; in the experiment on HCT-116 colon it was 98.7%. For the same compound, the growth in the experiment on HCC-2998 colon is 107%; in the experiment on KM12 colon, 95.9%.
`COc1ccc(-c2ccc(-c3ccc(C(=N)N)nc3)s2)cc1Cl`: the growth with T-47D breast was -28.6% (active); in the experiment with BT-549 breast, 77.9%; in the experiment with MDA-MB-435 melanoma, -90.3% (active); with SW-620 colon it was -79.8% (active); in the experiment with MCF7 breast it was -70% (active); in the experiment with HCT-116 colon it was -65.5% (active). The growth is -43.8% (active) in the experiment with HCC-2998 colon and -86% (active) in the experiment with KM12 colon.
For `O=C1/C=C/[C@@H](O)[C@@H]2C[C@@H](O)C[C@H]2/C=C/CCC[C@H](CCO)O1`, the growth in the experiment with T-47D breast was -17.8% (active); in the experiment with BT-549 breast, 8.06% (active); in the experiment on MDA-MB-435 melanoma it was 9.98% (active); in the experiment with SW-620 colon it was -46% (active); in the experiment on MCF7 breast, -17.1% (active); in the experiment on HCT-116 colon it was -62.5% (active). Moreover, the growth in the experiment with HCC-2998 colon is 1.71% (active); in the experiment with KM12 colon, -54.3% (active).
For the compound `O=C(N/N=C\c1ccccc1S(=O)(=O)O)N/N=C/c1ccccc1S(=O)(=O)O`, the growth with T-47D breast is 102%; in the experiment with BT-549 breast it was 118%; in the experiment on MDA-MB-435 melanoma it was 105%; in the experiment with SW-620 colon, 91.9%; in the experiment with MCF7 breast it was 93.4%; in the experiment with HCT-116 colon it was 106%. The figures for the growth in the experiment on HCC-2998 colon and in the experiment on KM12 colon were 104% and 94.1%, respectively.
Regarding `O=C(O)/C=C/C(=O)Nc1cccc(Cn2nnc3cc(Cl)c(Cl)cc32)c1`, the growth is 93.2% in the experiment with T-47D breast; 80.1% in the experiment with BT-549 breast; 106% in the experiment with MDA-MB-435 melanoma; 96.3% in the experiment on SW-620 colon; 89% with MCF7 breast; 96.9% with HCT-116 colon. The growth in the experiment on HCC-2998 colon is 112%; in the experiment on KM12 colon, 109%.
With `Cc1ccc(-c2nc(SCc3nc4cc(Cl)c(Cl)cc4[nH]3)[nH]c(=O)c2C#N)cc1`, the growth in the experiment on T-47D breast was 85.4%; with BT-549 breast, 92.5%; with MDA-MB-435 melanoma it was 105%; in the experiment with SW-620 colon, 109%; with MCF7 breast it was 101%; in the experiment on HCT-116 colon, 93.1%. Moreover, the growth with HCC-2998 colon is 110%; with KM12 colon, 96.6%.
For the compound `Cc1nc2cc(O)c(O)cc2cc1Oc1ccc(NC(=O)Nc2ccc(Cl)c(Cl)c2)cc1`, the growth in the experiment on T-47D breast is 62.2%; in the experiment with BT-549 breast, 82.2%; in the experiment with MDA-MB-435 melanoma it was 54.2%; in the experiment with SW-620 colon, 49.3%; with MCF7 breast, 76.2%; in the experiment on HCT-116 colon, 44.6%. The growth was 93.4% in the experiment on HCC-2998 colon and 74.6% in the experiment on KM12 colon.
For the compound `C=C(C)[C@@H]1CCC[C@]2(C(=O)N3CCN(C)CC3)CC[C@]3(C)[C@@H](CC[C@@H]4[C@@]5(C)CC/C(=N\NC(=O)c6ccncc6)C(C)(C)[C@@H]5CC[C@]43C)[C@@H]12`, the growth with T-47D breast is 87.7%; with BT-549 breast, 105%; with MDA-MB-435 melanoma, 81.8%; in the experiment with SW-620 colon, 81.2%; in the experiment with MCF7 breast, 50.7%; in the experiment with HCT-116 colon it was 97.8%. Further, the growth with HCC-2998 colon was 105%; with KM12 colon it was 85.4%.
